Laboratory results as given in the supplement of paper PMC11732987, “Enantioselective OTUD7B fragment discovery through chemoproteomics screening and high-throughput optimisation” (Communications Chemistry, 2025).

Legend:
Test in all cases: log2 ratio of Biotin-Ahx-Ub-VS probe labelling (fragment/DMSO); higher = less target engagement (more negative = stronger competition), active = hit call of the paper (q ≤ 0.05, log2 ratio ≤ -1)
Settings in all cases: compound concentration: 200 uM; treatment time: 3 h
USP19 = target: T1, USP19 (UniProt O94966)
T1 sequence (whole entry): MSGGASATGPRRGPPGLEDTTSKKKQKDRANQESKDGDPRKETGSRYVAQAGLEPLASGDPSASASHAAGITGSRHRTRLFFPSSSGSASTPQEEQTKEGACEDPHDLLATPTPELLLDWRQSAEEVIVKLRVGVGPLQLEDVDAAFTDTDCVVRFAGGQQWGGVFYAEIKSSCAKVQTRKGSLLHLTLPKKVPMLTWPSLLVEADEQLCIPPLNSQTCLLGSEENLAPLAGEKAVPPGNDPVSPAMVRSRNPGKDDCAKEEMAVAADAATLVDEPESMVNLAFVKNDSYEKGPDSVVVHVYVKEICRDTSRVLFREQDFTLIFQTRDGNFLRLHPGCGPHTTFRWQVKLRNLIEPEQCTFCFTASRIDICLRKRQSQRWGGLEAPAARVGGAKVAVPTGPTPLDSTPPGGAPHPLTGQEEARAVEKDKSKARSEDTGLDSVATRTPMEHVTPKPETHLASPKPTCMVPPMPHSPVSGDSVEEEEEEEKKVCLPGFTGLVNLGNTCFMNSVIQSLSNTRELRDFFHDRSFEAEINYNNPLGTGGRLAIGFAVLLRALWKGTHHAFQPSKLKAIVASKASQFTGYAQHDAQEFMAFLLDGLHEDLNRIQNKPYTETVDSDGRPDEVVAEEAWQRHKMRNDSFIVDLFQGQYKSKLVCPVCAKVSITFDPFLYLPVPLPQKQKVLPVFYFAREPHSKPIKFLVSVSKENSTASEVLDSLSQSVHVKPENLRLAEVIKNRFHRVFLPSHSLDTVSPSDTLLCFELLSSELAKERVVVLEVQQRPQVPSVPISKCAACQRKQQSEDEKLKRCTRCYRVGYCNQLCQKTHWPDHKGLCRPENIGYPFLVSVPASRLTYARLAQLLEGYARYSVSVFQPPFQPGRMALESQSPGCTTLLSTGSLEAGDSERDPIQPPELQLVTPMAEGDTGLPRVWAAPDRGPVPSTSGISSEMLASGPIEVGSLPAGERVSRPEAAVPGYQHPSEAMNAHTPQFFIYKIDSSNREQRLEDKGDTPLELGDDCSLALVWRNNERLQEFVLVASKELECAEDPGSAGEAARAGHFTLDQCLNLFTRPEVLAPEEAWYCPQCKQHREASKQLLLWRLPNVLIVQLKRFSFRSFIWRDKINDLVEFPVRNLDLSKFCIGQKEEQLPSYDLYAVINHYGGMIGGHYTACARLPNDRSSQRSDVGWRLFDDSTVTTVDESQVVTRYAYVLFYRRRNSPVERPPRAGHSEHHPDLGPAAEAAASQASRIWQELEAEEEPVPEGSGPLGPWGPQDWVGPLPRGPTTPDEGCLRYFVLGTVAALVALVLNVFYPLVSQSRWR
Method in brief: (§1)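 Labelled DUBs were enriched with NeutrAvidin, digested with LysC and trypsin, and run by diaPASEF LC-MS/MS. The labelling used Biotin-Ahx-Ub-VS at 0.5 µM final for 1 h on HEK293T lysate (495 µg per sample) previously treated in triplicate with fragment at 200 µM or vehicle for 3 h. Values are average log2 fragment/vehicle ratios by unpaired t-test on global-median-normalised Spectronaut quantities of proteins with ≥2 unique peptides.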

USP22 = target: T2, USP22 (UniProt Q9UPT9)
T2 sequence (whole entry): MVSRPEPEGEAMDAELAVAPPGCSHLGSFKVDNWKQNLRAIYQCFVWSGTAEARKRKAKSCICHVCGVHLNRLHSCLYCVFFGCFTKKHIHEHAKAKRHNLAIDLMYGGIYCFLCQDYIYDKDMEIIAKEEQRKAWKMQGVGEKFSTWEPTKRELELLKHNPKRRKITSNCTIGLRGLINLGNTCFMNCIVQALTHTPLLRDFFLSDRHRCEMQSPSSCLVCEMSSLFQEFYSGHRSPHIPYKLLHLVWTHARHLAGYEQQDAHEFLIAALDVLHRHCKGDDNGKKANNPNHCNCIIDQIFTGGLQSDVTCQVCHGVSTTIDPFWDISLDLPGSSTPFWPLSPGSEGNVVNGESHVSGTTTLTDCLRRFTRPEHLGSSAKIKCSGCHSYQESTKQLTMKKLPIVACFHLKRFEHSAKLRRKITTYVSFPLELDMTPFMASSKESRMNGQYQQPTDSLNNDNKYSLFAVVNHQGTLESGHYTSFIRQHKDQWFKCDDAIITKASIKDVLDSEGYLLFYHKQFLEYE
Method in brief: as §1

USP24 = USP24 (UniProt Q9UPU5)
Sequence of USP24 (Q9UPU5 whole entry): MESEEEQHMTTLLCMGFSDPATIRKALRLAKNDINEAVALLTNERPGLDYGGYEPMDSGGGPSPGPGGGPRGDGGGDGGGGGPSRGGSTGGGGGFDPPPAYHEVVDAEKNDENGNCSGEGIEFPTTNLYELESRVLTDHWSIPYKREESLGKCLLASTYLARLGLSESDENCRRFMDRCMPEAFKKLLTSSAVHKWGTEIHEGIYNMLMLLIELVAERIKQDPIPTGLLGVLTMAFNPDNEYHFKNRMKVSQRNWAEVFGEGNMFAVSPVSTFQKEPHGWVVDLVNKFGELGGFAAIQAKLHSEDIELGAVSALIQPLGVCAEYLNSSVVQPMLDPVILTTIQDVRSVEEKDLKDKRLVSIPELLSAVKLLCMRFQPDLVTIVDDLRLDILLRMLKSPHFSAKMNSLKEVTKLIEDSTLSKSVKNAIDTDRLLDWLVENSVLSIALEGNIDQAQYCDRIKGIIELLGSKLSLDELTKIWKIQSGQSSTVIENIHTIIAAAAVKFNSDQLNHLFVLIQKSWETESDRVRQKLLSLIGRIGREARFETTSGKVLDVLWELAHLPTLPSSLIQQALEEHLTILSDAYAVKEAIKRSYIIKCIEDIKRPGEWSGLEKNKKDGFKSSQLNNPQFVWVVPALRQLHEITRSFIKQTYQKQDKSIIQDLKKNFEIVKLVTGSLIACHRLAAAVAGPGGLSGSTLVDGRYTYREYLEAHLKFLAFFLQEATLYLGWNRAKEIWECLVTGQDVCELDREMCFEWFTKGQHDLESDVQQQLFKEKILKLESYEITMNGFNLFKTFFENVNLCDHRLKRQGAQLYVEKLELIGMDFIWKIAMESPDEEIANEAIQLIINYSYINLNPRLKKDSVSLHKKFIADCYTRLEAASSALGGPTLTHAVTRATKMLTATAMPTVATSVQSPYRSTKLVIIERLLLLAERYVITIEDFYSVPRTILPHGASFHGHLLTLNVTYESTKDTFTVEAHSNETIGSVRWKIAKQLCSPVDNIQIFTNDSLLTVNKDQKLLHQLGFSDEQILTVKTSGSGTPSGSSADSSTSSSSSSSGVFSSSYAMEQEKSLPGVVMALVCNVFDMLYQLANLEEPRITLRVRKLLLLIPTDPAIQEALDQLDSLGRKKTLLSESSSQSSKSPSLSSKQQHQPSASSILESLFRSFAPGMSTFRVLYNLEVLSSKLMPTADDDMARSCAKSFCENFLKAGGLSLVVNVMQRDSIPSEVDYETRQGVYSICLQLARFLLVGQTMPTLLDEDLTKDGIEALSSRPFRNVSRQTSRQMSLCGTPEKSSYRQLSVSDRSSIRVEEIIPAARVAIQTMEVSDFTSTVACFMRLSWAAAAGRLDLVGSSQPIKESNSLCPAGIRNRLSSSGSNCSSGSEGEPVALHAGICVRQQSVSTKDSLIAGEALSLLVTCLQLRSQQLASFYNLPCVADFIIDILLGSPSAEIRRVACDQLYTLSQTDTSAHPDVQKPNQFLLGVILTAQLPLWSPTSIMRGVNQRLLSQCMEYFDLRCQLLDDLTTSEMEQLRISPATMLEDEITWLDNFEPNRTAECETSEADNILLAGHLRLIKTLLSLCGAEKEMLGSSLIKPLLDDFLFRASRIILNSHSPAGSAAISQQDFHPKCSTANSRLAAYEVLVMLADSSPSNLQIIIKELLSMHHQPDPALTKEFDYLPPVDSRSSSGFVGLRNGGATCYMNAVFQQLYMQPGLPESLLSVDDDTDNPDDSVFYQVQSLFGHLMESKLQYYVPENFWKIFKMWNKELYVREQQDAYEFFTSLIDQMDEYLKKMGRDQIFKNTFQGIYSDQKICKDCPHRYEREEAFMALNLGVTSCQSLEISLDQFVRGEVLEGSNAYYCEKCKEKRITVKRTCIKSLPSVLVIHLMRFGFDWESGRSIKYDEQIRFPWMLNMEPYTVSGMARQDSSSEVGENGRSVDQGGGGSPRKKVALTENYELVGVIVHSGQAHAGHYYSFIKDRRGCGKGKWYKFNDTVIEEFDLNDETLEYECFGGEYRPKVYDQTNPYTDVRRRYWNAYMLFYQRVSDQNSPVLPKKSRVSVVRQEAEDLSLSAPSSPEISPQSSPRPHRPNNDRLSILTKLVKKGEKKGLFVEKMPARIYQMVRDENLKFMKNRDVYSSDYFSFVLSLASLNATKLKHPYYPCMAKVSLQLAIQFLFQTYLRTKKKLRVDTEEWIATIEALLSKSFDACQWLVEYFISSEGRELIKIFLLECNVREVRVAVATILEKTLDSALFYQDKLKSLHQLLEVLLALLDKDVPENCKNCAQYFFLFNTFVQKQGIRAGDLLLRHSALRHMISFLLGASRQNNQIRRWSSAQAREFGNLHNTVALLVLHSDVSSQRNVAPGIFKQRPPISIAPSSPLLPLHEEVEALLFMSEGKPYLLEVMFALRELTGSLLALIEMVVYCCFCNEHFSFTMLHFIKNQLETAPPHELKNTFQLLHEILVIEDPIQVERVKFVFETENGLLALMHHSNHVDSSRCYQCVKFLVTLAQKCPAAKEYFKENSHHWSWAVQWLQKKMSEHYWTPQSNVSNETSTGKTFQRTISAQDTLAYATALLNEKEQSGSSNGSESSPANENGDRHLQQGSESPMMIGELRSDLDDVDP
Method in brief: as §1

USP25 = target: T3, USP25 (UniProt Q9UHP3)
T3 sequence (whole entry): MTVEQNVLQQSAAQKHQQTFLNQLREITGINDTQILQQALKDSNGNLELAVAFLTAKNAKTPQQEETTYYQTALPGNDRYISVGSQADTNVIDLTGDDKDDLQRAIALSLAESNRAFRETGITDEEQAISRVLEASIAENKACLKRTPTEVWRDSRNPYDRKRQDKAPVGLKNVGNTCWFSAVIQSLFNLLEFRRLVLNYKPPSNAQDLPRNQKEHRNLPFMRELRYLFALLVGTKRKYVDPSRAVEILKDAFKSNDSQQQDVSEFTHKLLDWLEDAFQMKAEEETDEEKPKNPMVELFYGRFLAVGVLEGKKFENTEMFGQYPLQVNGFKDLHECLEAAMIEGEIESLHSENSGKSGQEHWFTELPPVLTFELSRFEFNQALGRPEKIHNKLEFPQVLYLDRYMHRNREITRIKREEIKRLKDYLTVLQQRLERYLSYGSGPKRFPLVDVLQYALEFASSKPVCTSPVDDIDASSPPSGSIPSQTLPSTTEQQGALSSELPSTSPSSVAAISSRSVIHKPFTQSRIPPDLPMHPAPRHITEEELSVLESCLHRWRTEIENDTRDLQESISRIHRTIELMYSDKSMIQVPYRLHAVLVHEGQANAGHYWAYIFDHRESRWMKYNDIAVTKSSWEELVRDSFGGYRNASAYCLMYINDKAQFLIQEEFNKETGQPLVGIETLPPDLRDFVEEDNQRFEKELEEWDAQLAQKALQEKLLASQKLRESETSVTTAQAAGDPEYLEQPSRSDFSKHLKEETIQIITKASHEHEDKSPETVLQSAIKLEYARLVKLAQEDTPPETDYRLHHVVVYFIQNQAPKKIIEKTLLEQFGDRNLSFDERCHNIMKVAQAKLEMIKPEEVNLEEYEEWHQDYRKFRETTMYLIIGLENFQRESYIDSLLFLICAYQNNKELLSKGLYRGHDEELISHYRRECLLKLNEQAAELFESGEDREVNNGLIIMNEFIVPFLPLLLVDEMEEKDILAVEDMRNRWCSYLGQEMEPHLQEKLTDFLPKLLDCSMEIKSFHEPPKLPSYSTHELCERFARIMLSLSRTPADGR
Method in brief: as §1

USP28 = target: T4, USP28 (UniProt Q96RU2)
T4 sequence (whole entry): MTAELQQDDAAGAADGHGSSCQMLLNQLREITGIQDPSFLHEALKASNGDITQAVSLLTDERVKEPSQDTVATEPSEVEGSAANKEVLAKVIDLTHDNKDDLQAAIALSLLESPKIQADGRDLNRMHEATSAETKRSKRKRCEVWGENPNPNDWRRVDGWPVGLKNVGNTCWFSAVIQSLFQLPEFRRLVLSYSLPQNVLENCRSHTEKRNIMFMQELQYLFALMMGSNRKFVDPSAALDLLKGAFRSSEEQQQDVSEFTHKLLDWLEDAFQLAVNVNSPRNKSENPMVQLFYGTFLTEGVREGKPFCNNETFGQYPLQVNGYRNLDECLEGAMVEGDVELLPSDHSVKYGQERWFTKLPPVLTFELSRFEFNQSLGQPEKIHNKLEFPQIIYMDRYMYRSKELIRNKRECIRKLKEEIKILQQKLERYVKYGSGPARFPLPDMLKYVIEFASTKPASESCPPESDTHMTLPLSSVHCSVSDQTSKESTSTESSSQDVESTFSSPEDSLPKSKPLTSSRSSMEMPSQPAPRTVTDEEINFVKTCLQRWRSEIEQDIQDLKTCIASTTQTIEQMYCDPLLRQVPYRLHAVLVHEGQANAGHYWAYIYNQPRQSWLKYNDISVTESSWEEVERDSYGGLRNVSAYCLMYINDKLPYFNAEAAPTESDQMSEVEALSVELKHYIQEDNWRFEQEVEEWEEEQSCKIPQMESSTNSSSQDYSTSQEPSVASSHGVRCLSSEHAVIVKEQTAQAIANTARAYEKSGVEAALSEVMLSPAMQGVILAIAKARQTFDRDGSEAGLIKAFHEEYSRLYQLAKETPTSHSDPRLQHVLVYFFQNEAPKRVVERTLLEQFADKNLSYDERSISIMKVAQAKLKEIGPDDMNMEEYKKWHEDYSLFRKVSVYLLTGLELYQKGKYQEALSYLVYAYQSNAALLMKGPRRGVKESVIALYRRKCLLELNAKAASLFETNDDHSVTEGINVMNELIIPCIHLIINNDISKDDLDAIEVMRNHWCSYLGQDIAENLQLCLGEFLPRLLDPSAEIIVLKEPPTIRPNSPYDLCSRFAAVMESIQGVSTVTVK
Method in brief: as §1

Measured: log2 ratio of Biotin-Ahx-Ub-VS probe labelling

Cc1cccn2cc(CCNC(=O)CCl)nc12.Cl
inactive: USP19 -0.279 | USP22 -0.0399 | USP24 -0.29 | USP25 -0.0777 | USP28 -0.334
